About 7,900 targets were measured; listed, in parts, are those with a hit and a random draw of the rest. About 0.6% of all pairs of compound and target were hits.
What was measured:
Assay in all cases: log2 fold change, soluble protein after heating vs DMSO (PISA); higher = thermal stabilisation; K562 cells, 10 uM, 30 min; active = over 0.2 and 3.5 SD of the protein, either way, in both replicates (recomputed)
[1] = compound: COC1=CC=C(C=C1)CN2C=CC3=C2C=C(C=C3)C(=O)NO
How it was run: (§1)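 K562 cells at 2×10^6 cells/mL were given 10 μM compound for 30 min. Aliquots then went through 3 min of heating across 48°C-58°C, were pooled, and were extracted in PBS with 0.5% NP-40 at 4°C, and the supernatant after 21,000xg for 90 min was quantified by TMTpro 16plex LC-MS/MS with channel sums equalised. Thermal stability relative to control samples, from duplicates, is given as log2 fold change.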

filanesib = compound: CON(C)C(=O)N1N=C(c2cc(F)ccc2F)S[C@@]1(CCCN)c1ccccc1 [filanesib]
How it was run: as §1

zotarolimus = compound: CO[C@H]1C[C@@H]2CC[C@@H](C)[C@@](O)(O2)C(=O)C(=O)N2CCCC[C@H]2C(=O)O[C@H]([C@H](C)C[C@@H]2CC[C@H](n3cnnn3)[C@H](OC)C2)CC(=O)[C@H](C)/C=C(\C)[C@@H](O)[C@@H](OC)C(=O)[C@H](C)C[C@H](C)/C=C/C=C/C=C/1C [zotarolimus]
How it was run: as §1

idasanutlin = compound: COc1cc(C(=O)O)ccc1NC(=O)[C@@H]1N[C@@H](CC(C)(C)C)[C@](C#N)(c2ccc(Cl)cc2F)[C@H]1c1cccc(Cl)c1F [idasanutlin]
How it was run: as §1

alisertib = compound: COc1cc(Nc2ncc3c(n2)-c2ccc(Cl)cc2C(c2c(F)cccc2OC)=NC3)ccc1C(=O)O [alisertib]
How it was run: as §1

[2] = compound: COc1cc2nc(-c3cc(F)ccc3O)nc(N[C@@H]3CNC[C@H]3C(C)(C)O)c2cc1OC
How it was run: as §1

gefitinib = compound: COc1cc2ncnc(Nc3ccc(F)c(Cl)c3)c2cc1OCCCN1CCOCC1 [gefitinib]
How it was run: as §1

[3] = compound: COc1cccc2cc(-c3nc([C@H]4CC[C@H](C(=O)O)CC4)n4ncnc(N)c34)[nH]c12
How it was run: as §1

lapatinib = compound: CS(=O)(=O)CCNCc1ccc(-c2ccc3ncnc(Nc4ccc(OCc5cccc(F)c5)c(Cl)c4)c3c2)o1 [lapatinib]
How it was run: as §1

pictilisib = compound: CS(=O)(=O)N1CCN(Cc2cc3nc(-c4cccc5[nH]ncc45)nc(N4CCOCC4)c3s2)CC1 [pictilisib]
How it was run: as §1

Measured: log2 fold change

CHAF1A (UniProt Q13111)
inactive: [1] -0.149 | filanesib 0.143 | zotarolimus -0.145 | idasanutlin 0.05 | alisertib 0 | [2] 0.007 | gefitinib 0.169 | [3] 0.004 | lapatinib 0.169 | pictilisib 0.031

CRK (UniProt P46108)
inactive: [1] 0.072 | filanesib 0.008 | zotarolimus 0.144 | idasanutlin 0.061 | alisertib -0.107 | [2] 0.011 | gefitinib -0.006 | [3] 0.025 | lapatinib 0.012 | pictilisib 0.043

CHD3 isoform 3 (UniProt Q12873)
Sequence of UniProt Q12873 (Q12873 whole entry, looked up): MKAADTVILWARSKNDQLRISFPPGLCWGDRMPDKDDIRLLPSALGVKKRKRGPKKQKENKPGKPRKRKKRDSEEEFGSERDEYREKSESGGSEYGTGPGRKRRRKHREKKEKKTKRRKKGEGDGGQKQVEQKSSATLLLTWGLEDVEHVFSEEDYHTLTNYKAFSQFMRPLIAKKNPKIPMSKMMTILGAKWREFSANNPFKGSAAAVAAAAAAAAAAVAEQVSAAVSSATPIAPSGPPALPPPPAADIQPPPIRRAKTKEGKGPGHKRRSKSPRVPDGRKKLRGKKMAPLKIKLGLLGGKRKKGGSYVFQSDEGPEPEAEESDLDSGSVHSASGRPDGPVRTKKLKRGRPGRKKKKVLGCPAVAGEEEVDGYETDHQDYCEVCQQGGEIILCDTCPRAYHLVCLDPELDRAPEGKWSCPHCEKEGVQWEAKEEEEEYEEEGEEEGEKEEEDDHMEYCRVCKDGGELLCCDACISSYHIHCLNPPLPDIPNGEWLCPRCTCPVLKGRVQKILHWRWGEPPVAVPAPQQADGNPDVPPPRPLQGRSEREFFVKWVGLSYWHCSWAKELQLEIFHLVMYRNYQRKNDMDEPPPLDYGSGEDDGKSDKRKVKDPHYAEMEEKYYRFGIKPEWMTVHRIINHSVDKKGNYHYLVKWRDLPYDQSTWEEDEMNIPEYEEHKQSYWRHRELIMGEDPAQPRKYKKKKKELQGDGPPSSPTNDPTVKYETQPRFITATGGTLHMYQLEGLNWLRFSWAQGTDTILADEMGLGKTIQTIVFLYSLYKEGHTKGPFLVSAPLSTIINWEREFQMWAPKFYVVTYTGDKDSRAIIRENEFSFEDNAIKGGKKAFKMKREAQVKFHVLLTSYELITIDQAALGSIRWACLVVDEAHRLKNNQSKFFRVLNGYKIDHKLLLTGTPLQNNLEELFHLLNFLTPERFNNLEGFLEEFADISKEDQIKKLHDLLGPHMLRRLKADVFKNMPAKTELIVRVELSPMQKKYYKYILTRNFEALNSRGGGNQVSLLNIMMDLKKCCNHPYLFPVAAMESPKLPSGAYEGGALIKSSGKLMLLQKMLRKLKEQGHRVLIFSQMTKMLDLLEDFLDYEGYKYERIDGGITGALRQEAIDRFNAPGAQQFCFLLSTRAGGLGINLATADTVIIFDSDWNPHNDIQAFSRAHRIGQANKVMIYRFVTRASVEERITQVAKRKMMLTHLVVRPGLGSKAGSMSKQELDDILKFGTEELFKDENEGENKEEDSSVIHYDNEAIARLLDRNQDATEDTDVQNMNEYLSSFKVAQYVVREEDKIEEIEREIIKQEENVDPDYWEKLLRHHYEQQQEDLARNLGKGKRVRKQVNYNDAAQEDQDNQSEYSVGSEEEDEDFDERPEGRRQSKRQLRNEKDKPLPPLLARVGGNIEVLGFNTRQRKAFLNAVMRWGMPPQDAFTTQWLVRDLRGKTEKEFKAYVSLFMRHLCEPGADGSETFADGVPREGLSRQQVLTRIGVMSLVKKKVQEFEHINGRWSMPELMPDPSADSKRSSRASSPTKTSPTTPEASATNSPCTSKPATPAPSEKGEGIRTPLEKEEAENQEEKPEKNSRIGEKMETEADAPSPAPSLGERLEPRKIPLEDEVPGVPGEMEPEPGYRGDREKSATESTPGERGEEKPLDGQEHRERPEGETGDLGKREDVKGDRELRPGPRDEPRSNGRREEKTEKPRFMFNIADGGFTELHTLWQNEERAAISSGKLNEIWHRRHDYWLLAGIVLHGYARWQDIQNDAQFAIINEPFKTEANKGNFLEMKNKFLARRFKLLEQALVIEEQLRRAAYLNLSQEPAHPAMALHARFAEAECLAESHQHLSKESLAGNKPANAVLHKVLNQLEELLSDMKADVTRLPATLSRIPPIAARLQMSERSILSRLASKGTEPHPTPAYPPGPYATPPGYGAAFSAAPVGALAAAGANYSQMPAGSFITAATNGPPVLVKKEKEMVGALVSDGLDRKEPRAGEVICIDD
inactive: [1] -0.137 | filanesib 0.082 | zotarolimus 0.174 | idasanutlin 0.097 | alisertib -0.001 | [2] -0.207 | gefitinib 0 | [3] -0.051 | lapatinib -0.016 | pictilisib -0.024

CALCOCO2 isoform 4 (UniProt Q13137)
inactive: [1] -0.041 | filanesib -0.166 | zotarolimus -0.044 | idasanutlin 0.014 | alisertib 0 | [2] 0.018 | gefitinib -0.07 | [3] -0.08 | lapatinib 0 | pictilisib 0.031

COPS8 (UniProt Q99627)
inactive: [1] 0.006 | filanesib 0.023 | zotarolimus 0.045 | idasanutlin -0.017 | alisertib 0.042 | [2] -0.078 | gefitinib -0.028 | [3] 0.117 | lapatinib -0.01 | pictilisib -0.014

CERS2 (UniProt Q96G23)
active: pictilisib -0.262
inactive: [1] -0.045 | filanesib -0.117 | zotarolimus -0.062 | idasanutlin -0.047 | alisertib -0.129 | [2] -0.107 | gefitinib -0.095 | [3] -0.005 | lapatinib -0.03

CMTM3 (UniProt Q96MX0)
inactive: [1] -0.122 | filanesib 0.105 | zotarolimus -0.075 | idasanutlin -0.045 | alisertib -0.069 | [2] -0.018 | gefitinib 0.021 | [3] 0.035 | lapatinib -0.062 | pictilisib -0.091

CCNT1 (UniProt O60563)
active: [2] -0.371
inactive: [1] -0.05 | filanesib 0.13 | zotarolimus 0.044 | idasanutlin 0.109 | alisertib -0.093 | gefitinib 0.021 | [3] -0.158 | lapatinib 0.098 | pictilisib -0.049

CELF2 isoform 3 (UniProt O95319)
inactive: [1] 0.115 | filanesib 0.052 | zotarolimus -0.035 | idasanutlin -0.044 | alisertib -0.122 | [2] 0.1 | gefitinib -0.027 | [3] -0.006 | lapatinib 0.032 | pictilisib 0.051

C19orf53 (UniProt Q9UNZ5)
inactive: [1] -0.225 | filanesib 0.375 | zotarolimus 0.042 | idasanutlin 0.209 | alisertib -0.086 | [2] -0.067 | gefitinib -0.045 | [3] -0.167 | lapatinib 0.184 | pictilisib -0.073

CSNK2A2 (UniProt P19784)
inactive: [1] -0.042 | filanesib -0.019 | zotarolimus -0.003 | idasanutlin -0.094 | alisertib 0.001 | [2] -0.177 | gefitinib -0.031 | [3] 0.033 | lapatinib 0.02 | pictilisib 0.128

CSNK2B (UniProt P67870)
Sequence of UniProt P67870 (P67870 whole entry, looked up): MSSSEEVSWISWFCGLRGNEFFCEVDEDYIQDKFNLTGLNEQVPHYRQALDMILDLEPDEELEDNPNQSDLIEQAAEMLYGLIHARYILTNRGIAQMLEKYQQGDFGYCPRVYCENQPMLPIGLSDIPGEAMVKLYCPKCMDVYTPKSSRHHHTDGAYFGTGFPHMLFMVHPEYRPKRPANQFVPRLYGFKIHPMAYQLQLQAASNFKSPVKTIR
inactive: [1] 0.113 | filanesib -0.006 | zotarolimus -0.002 | idasanutlin -0.026 | alisertib -0.013 | [2] -0.196 | gefitinib -0.013 | [3] 0.028 | lapatinib 0.04 | pictilisib 0.079

CERT isoform 3 (UniProt Q9Y5P4)
inactive: [1] -0.025 | filanesib 0.001 | zotarolimus 0.2 | idasanutlin -0.145 | alisertib -0.064 | [2] -0.201 | gefitinib 0.157 | [3] -0.004 | lapatinib 0.247 | pictilisib 0.186

CEPT1 (UniProt Q9Y6K0)
inactive: [1] 0.029 | filanesib -0.277 | zotarolimus -0.095 | idasanutlin -0.142 | alisertib 0.009 | [2] 0.022 | gefitinib -0.025 | [3] 0.036 | lapatinib 0.095 | pictilisib 0.011

CD55 isoform 7 (UniProt P08174)
Sequence of UniProt P08174 (P08174 whole entry, looked up): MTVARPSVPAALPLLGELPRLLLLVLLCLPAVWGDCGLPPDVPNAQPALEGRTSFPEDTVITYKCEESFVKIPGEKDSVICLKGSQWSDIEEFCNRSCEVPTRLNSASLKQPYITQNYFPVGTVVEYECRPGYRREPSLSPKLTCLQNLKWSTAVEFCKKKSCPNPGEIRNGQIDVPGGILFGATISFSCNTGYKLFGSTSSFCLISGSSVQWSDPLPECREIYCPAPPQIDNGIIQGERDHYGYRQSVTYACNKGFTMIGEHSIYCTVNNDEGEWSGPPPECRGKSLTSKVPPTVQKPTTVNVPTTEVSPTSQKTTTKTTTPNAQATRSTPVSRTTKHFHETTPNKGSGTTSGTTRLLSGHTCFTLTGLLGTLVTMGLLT
inactive: [1] -0.115 | filanesib 0.086 | zotarolimus 0.001 | idasanutlin 0.038 | alisertib -0.144 | [2] 0.012 | gefitinib 0.104 | [3] -0.136 | lapatinib 0.031 | pictilisib 0.005

CDK5RAP3 isoform 4 (UniProt Q96JB5)
Sequence of UniProt Q96JB5 (Q96JB5 whole entry, looked up): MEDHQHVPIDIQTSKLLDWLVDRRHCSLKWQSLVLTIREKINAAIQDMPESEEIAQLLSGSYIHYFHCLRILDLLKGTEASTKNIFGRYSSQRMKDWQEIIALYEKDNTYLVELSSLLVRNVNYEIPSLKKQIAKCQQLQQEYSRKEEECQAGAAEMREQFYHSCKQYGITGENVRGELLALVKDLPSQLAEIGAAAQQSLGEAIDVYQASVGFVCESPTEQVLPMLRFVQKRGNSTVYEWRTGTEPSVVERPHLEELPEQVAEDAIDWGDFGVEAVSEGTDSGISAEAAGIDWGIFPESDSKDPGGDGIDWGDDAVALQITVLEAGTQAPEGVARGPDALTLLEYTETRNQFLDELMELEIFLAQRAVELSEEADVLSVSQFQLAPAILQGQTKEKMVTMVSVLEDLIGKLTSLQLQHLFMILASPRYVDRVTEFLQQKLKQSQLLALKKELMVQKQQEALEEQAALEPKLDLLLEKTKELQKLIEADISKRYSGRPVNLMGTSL
inactive: [1] -0.008 | filanesib -0.085 | zotarolimus 0.026 | idasanutlin -0.091 | alisertib -0.001 | [2] 0.075 | gefitinib 0.024 | [3] 0.004 | lapatinib -0.034 | pictilisib -0.015

CAMK2G isoform 6 (UniProt Q13555)
Sequence of UniProt Q13555 (Q13555 whole entry, looked up): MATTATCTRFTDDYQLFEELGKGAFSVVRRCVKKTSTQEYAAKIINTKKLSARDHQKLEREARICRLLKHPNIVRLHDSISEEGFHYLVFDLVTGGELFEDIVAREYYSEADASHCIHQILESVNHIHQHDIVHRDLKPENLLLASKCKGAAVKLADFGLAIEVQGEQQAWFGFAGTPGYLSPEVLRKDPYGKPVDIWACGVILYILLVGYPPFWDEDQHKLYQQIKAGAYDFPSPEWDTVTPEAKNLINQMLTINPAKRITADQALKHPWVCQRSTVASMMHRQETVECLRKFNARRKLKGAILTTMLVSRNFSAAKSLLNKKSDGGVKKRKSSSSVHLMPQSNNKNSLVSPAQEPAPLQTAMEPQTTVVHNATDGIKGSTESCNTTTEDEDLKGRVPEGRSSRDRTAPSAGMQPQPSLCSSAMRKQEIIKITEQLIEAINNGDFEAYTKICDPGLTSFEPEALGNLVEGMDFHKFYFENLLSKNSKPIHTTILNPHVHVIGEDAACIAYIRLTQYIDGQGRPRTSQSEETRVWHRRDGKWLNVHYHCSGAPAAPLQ
inactive: [1] -0.018 | filanesib 0.269 | zotarolimus 0.039 | idasanutlin -0.101 | alisertib -0.173 | [2] -0.032 | gefitinib -0.006 | [3] -0.204 | lapatinib 0.12 | pictilisib 0.141

CHP1 (UniProt Q99653)
inactive: [1] 0.039 | filanesib -0.044 | zotarolimus 0.058 | idasanutlin -0.084 | alisertib -0.144 | [2] 0.129 | gefitinib 0.026 | [3] -0.02 | lapatinib -0.054 | pictilisib 0.053

CPSF7 isoform 3 (UniProt Q8N684)
inactive: [1] 0.018 | filanesib 0.018 | zotarolimus 0.033 | idasanutlin -0.003 | alisertib -0.074 | [2] 0.065 | gefitinib 0.029 | [3] -0.016 | lapatinib 0.013 | pictilisib 0.12

CAD (UniProt P27708)
inactive: [1] 0.019 | filanesib -0.054 | zotarolimus -0.014 | idasanutlin -0.03 | alisertib -0.058 | [2] -0.011 | gefitinib -0.044 | [3] 0.047 | lapatinib -0.031 | pictilisib -0.04

CAMSAP1 isoform 3 (UniProt Q5T5Y3)
inactive: [1] 0.011 | filanesib -0.015 | zotarolimus 0.045 | idasanutlin 0.091 | alisertib 0.039 | [2] 0.169 | gefitinib -0.034 | [3] 0.056 | lapatinib 0.095 | pictilisib 0.118

CDC42BPB (UniProt Q9Y5S2)
inactive: [1] -0.062 | filanesib 0.147 | zotarolimus 0.089 | idasanutlin 0.062 | alisertib -0.1 | [2] -0.371 | gefitinib -0.07 | [3] 0.071 | lapatinib -0.009 | pictilisib 0.025

CNOT2 (UniProt Q9NZN8)
Sequence of UniProt Q9NZN8 (Q9NZN8 whole entry, looked up): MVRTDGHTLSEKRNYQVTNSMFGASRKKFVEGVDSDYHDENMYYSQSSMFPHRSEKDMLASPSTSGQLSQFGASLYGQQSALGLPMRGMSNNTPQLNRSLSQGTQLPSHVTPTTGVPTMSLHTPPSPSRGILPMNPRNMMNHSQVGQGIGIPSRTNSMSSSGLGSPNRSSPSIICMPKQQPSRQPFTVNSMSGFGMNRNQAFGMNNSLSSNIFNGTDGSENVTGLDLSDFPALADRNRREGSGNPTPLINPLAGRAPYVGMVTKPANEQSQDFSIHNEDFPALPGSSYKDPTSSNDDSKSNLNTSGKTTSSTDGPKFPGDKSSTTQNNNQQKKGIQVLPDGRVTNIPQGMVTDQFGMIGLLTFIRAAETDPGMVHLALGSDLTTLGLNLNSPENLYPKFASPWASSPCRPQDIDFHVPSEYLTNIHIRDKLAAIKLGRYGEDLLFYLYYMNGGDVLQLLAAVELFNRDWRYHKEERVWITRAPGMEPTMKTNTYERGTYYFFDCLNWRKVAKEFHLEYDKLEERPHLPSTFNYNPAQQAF
inactive: [1] -0.006 | filanesib 0.006 | zotarolimus 0.014 | idasanutlin 0.005 | alisertib -0.01 | [2] 0.021 | gefitinib 0.017 | [3] -0.021 | lapatinib 0.048 | pictilisib 0.04

CDK5 (UniProt Q00535)
Sequence of UniProt Q00535 (Q00535 whole entry, looked up): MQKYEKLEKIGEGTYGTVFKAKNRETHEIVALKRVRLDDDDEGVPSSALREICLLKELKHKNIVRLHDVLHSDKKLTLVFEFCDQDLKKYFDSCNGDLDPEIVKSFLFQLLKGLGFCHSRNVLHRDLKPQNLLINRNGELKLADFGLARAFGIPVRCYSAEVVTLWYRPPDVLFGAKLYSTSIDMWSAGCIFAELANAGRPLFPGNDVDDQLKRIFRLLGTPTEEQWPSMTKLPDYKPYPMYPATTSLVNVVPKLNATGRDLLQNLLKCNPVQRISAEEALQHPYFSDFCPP
inactive: [1] 0.004 | filanesib 0.024 | zotarolimus -0.003 | idasanutlin -0.099 | alisertib -0.046 | [2] 0.054 | gefitinib 0.002 | [3] 0 | lapatinib -0.033 | pictilisib -0.011

CDCA2 (UniProt Q69YH5)
inactive: [1] 0.278 | filanesib -0.036 | zotarolimus -0.04 | idasanutlin 0.018 | alisertib 0.585 | [2] -0.079 | gefitinib 0.109 | [3] -0.011 | lapatinib 0.204 | pictilisib -0.127

CHMP4C (UniProt Q96CF2)
Sequence of UniProt Q96CF2 (Q96CF2 whole entry, looked up): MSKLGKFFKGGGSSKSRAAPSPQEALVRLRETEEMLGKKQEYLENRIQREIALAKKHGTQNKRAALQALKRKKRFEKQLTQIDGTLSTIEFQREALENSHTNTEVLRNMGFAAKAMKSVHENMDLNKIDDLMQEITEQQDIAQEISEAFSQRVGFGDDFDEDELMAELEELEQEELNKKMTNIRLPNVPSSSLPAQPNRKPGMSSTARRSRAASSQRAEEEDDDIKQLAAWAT
inactive: [1] 0.163 | filanesib 0.014 | zotarolimus -0.028 | idasanutlin -0.001 | alisertib 0.037 | [2] 0.064 | gefitinib -0.014 | [3] 0.02 | lapatinib -0.027 | pictilisib -0.005

CBS (UniProt P35520)
inactive: filanesib -0.05 | zotarolimus 0.044 | idasanutlin 0.014 | alisertib -0.073 | [2] 0.024 | gefitinib 0.007 | [3] 0.011 | lapatinib -0.026 | pictilisib 0.043
active: [1] -0.225

CHERP (UniProt Q8IWX8)
inactive: [1] 0.04 | filanesib 0.266 | zotarolimus 0.051 | idasanutlin 0.063 | alisertib 0.002 | [2] -0.227 | gefitinib -0.02 | [3] 0.002 | lapatinib -0.023 | pictilisib 0.038

COX20 isoform 2 (UniProt Q5RI15)
Sequence of UniProt Q5RI15 (Q5RI15 whole entry, looked up): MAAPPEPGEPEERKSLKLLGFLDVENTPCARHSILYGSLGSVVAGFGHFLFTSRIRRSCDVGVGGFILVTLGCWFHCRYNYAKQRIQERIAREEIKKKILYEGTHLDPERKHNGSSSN
inactive: [1] -0.029 | filanesib -0.011 | zotarolimus -0.029 | idasanutlin -0.039 | alisertib -0.025 | [2] 0.06 | gefitinib -0.01 | [3] 0.012 | lapatinib -0.014 | pictilisib -0.081

CDK12 (UniProt Q9NYV4)
inactive: [1] -0.019 | filanesib 0.463 | zotarolimus -0.072 | idasanutlin 0.303 | alisertib 0.062 | [2] -0.226 | gefitinib 0.005 | [3] -0.03 | lapatinib 0.134 | pictilisib -0.018

Source: the supplement of paper PMC10849652
